This is part of a sample that, as a whole, favours compounds with a hit. Of some 83,000 tested, about 20% had one in any assay.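 Values shown are percent growth following 48 h exposure of cells in 96-well plates to a single concentration of compound; below 10 was considered active.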 A number with no mark means an inactive call.

This assay deals with MDA-MB-468 breast. The assay can be described thus: NCI-60 one-dose screen, 48 h (100 = growth as untreated, 0 = no growth, -100 = all killed). To be noted: 10 µM unless noted.
Consider `NC(=N\N=C\c1ccccc1O)/C(N)=N/N=C/c1ccccc1O`, for which the growth is 74%. In the case of `C=C1CC[C@H]2[C@@](C)(CCC3OC(c4ccc(OCc5cn(C6CC(OC(C)=O)C(OC(C)=O)C(COC(C)=O)O6)nn5)cc4)OC[C@]32C)[C@@H]1/C=C/C1=CCOC1=O` (stereo partly drawn), the growth is 47.3%. Then `Nc1nccc(Nc2ccccc2)n1`, with 116%.

The record behind these values is PubChem BioAssay (NCI).
